Screening data (PubChem)
The list is not random: actives were taken first. Their share in the collection is about 3.6%.
esBAF inh: inhibitors of esBAF chromatin remodeling in mouse ES cells. reporter increase, % at 12.5 µM. AID 602393. Bmi1-luciferase knock-in reporter, 24 h; 100% = twice the neutral-well signal. 2% of 350,000 active; in the data active = activation above about 40%; inconclusive = no clear call, values can overlap the other calls;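 note: a rise in the Bmi1 reporter signal indicates esBAF inhibition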
MITF act: MITF TRPM1 promoter activation in melanoma cells. SK-MEL-5 TRPM1-promoter luciferase, 24 h; % of positive control, neutral wells = 0. activation, % at 12.5 µM. 0.75% of 300,000 active. AID 588334;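 active = mean activation of at least 80% with every replicate also reaching 80%; inconclusive = mean reaches 80% but some replicate falls short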
Wnt bcat act: activates Wnt/beta-catenin signaling in a reporter cell assay. activator, plate reader. activation, % at 9.35 µM. 1.2% of 300,000 active; in the data active = activation above about 30%, passing the limit was not always enough; inconclusive = no clear call, values can overlap the other calls
A3G deaminase: blocks human APOBEC3G single-stranded DNA deamination; inhibition, % at 20 µM; Q9HC16; 0.28% of 330,000 active; AID 493012; recombinant A3G, ssDNA deamination FAM/TAMRA fluorescence;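 active = inhibition of at least 40% at 20 µM, with no more than 30% in the related APOBEC3A deaminase screen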
Target sequence (Q9HC16 whole entry, looked up): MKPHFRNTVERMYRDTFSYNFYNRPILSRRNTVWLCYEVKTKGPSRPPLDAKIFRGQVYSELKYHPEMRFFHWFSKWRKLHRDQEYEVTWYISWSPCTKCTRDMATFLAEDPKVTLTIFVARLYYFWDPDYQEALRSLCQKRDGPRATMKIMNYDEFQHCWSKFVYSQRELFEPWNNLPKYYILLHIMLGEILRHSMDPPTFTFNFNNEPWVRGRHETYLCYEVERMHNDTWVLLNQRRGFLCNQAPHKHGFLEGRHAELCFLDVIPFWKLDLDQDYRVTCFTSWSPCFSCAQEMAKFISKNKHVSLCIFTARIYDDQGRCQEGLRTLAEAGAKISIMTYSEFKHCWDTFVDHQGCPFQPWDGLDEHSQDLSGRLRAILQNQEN
A3A deaminase: blocks human APOBEC3A ssDNA deamination | recombinant A3A, FAM/TAMRA ssDNA deamination fluorescence | inhibition, % at 20 µM | 0.41% of 330,000 active | AID 493011;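 active = at least 40% inhibition at 20 µM here, with at most 30% in a related deaminase screen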
PHOSPHO1 inh: inhibitors of human PHOSPHO1 phosphatase; Q8TCT1; recombinant PHOSPHO1, absorbance phosphatase assay; inhibition, % at 13.3 µM; 1.1% of 290,000 active; in the data active = inhibition above about 60%
Target sequence (Q8TCT1 whole entry, looked up): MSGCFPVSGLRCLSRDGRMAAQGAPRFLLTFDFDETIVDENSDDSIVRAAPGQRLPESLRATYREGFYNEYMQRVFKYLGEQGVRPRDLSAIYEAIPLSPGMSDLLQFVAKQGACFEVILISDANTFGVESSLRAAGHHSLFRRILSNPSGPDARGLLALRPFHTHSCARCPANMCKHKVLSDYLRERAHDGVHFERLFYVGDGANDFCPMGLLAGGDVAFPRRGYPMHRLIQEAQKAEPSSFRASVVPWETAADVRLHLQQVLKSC
Numbers stand for hits; – = inactive; ? = inconclusive; · = no result given.

SMILES	esBAF inh	MITF act	Wnt bcat act	A3G deaminase	A3A deaminase	PHOSPHO1 inh
O=C(Nc1nc2ccc([N+](=O)[O-])cc2s1)c1ccco1	·	·	52	–	–	–
CCCCCC(=O)Nc1cccc(C2=NOC3(C2)C[C@H](C(N)=O)N(C(=O)CC#N)C3)c1 (stereo partly drawn)	·	·	·	·	·	–
OCCN(/C=N/c1nc(-c2ccc(Br)cc2)cs1)CCO	40.8	–	–	–	–	–
O=C(c1ccccc1)c1ccc(-c2ccc(O)cc2)cc1	76	–	35	–	–	–
CCOc1ccccc1N1CCN(C(=O)C(F)(F)F)CC1	–	–	·	–	–	–
Cc1nc2ccccc2c(=O)n1NC(=O)COc1ccccc1	–	–	–	–	–	–
C[C@@H]1CN([C@H](C)CO)S(=O)(=O)c2ccc(C3=CCCCC3)cc2O[C@@H]1CN(C)C(=O)C1CC1	–	·	·	·	·	·
Cc1ccc(/C=C2/NC(=O)N(Cc3ccccc3)C2=O)s1	–	–	·	–	–	–
O=C(CSc1nnc(C2CCCCC2)o1)Nc1ccccc1Cl	62	109	–	–	–	–
CC(=O)N(C)C[C@@H]1Oc2ncc(-c3ccc(C)cc3)cc2C(=O)N([C@@H](C)CO)C[C@H]1C	–	·	·	·	·	·
COCCn1nnnc1C(c1cccs1)N1CCN(c2cc(C)ccc2C)CC1 (stereo not drawn)	–	–	–	–	–	–
COc1cccc(NC(=O)N(C)C[C@H]2Oc3cc(C#Cc4ccc(F)cc4)ccc3S(=O)(=O)N([C@@H](C)CO)C[C@H]2C)c1	–	·	·	·	·	·
CCSc1nnc(NC(=O)C(C)(C)C)s1	51.3	–	–	–	–	–
Cc1ccc(-n2c(C)cc(/C=N/Nc3ccc([N+](=O)[O-])cn3)c2C)cc1	·	–	·	–	–	101.1
Cc1ccccc1-c1cc(-c2ccccc2O)n[nH]1	–	–	55	–	–	–
COc1ccc(C(=O)CSc2ccccc2C(=O)O)cc1	·	–	43.5	–	–	–
COc1ccc(N2C(=O)c3ccccc3NC23CCCCC3)cc1	–	99	–	–	–	–
CC1=NN(c2ccccc2)C(=O)C1(C)C	–	–	·	–	–	–
Cc1nc2sc(C(=O)O)c(N)c2c2c1COC(C)(C)C2	–	–	–	–	–	65.5
CCOC(=O)c1cccc(COC(=O)c2cccc(-c3nnc(-c4ccccc4)o3)c2)c1	·	–	55	–	–	–
CN(C)CC(=O)N1[C@H](C#N)[C@H](c2ccc(-c3cccc(C(=O)N(C)C)c3)cc2)[C@H]1CO	–	·	·	·	·	·
Cc1cc(-c2nnc(CCC(=O)N(CC3CCC3)CC3CCCO3)o2)no1 (stereo not drawn)	47	–	–	–	–	–
CCCC(=O)Nc1ccc2c(c1)C(=O)N(C)[C@H]1CC[C@H](CC(=O)Nc3cn(C)nc3C)O[C@H]1CO2	–	·	·	·	·	·
CCCNC(=O)C[C@@H]1CC[C@H]2[C@@H](COc3ccc(NC(=O)c4cccs4)cc3C(=O)N2C)O1	–	·	·	·	·	·
O=C(COc1ccc(Br)cc1Cl)NC(=O)NC1CCCC1	51	93	38	–	–	·
SMILES	esBAF inh	MITF act	Wnt bcat act	A3G deaminase	A3A deaminase	PHOSPHO1 inh
Cc1nc2c(-c3ccccc3)c[nH]n2c(=O)c1Cc1ccccc1	46.8	–	–	–	–	–
CCC(CC)C(=O)NCCc1cc2ccc(C)cc2[nH]c1=O	–	–	–	–	–	–
N/C(=N\OC(=O)c1ccc(Cl)c(Cl)c1)c1cccnc1	52	–	·	–	–	–
O=C(C[C@H]1CC[C@@H]2[C@H](COC[C@@H](O)CN2C(=O)Nc2ccc(Cl)c(Cl)c2)O1)NCc1ccccc1	–	·	·	·	·	·
COc1ccc2c(c1[N+](=O)[O-])CCC/C2=N/OC(=O)c1cccc2ccccc12	·	–	·	–	–	78
CN(C)S(=O)(=O)c1ccc(N2CCCC2)c(C(=O)Nc2ccccc2F)c1	–	–	–	–	–	·
N/C(=N\OC(=O)c1ccccc1Cl)c1ccncc1	·	–	–	–	–	–
Cc1ccc(C(c2cc(Cl)c3cccnc3c2O)N2CCN(C)CC2)cc1 (stereo not drawn)	–	–	·	–	–	–
O=C(N/N=C/C(Cl)=C\c1ccccc1)c1cccs1	·	·	39	–	–	–
CC(C)(C)C(=O)Nc1ccc(-c2csnn2)cc1	?	–	–	–	–	–
Nn1c(=O)c2ccccc2n2c(SCc3ccc(C(F)(F)F)cc3)nnc12	·	–	–	–	–	90.4
Clc1ccc(-c2cn3nc4c(nc3n2)CCCC4)cc1	·	–	·	–	–	88.2
COc1ccc(S(=O)(=O)N(C)C[C@H]2Oc3c(NC(=O)Nc4cccc5ccccc45)cccc3C(=O)N([C@H](C)CO)C[C@@H]2C)cc1	–	·	·	·	·	·
CCCCCC(=O)Nc1nc(C)c(-c2csc(Nc3ccccc3OC)n2)s1	–	–	–	–	–	74
CCCN1C[C@@H](C)[C@@H](OC)CN(C)C(=O)c2ccc(NC(=O)c3cnccn3)cc2OC[C@@H]1C	–	·	·	·	·	·
O=C(CN1C(=O)CCC1=O)Nc1nc2c(F)cc(F)cc2s1	–	–	–	–	–	·
COc1ccc(NC(=O)N(C)C[C@@H]2Oc3ccc(NC(=O)Nc4c(C)noc4C)cc3C(=O)N([C@H](C)CO)C[C@@H]2C)cc1	–	·	·	·	·	·
O=C(C[C@@H]1CC[C@H](NC(=O)c2cccc(F)c2)[C@H](CO)O1)Nc1nccs1	–	·	·	·	·	·
O=C(CC(C(=O)O)c1c[nH]c2ccccc12)c1ccccc1 (stereo not drawn)	27	–	–	–	–	–
CC(C)(C)C1=Nn2c(nnc2-c2ccccn2)SC1	–	·	–	–	–	63
O=c1oc(-c2ccc(Br)cc2)nc2ccccc12	45.6	–	–	–	–	–
CC(C)n1c(/C=C/c2ccccc2)nc2ccccc21	51	–	–	–	–	–
O=C(CCc1ccccc1)Nc1ccc(NC(=O)c2ccco2)cc1	–	–	–	–	–	–
C[C@@H]1CN([C@H](C)CO)C(=O)Cc2cc(NC(=O)Nc3ccc(F)cc3)ccc2O[C@@H]1CN(C)C(=O)Nc1ccc(F)cc1	–	·	·	·	·	·
CCC(CC)C(=O)c1c[nH]c(C(=O)NCCCN2CCOCC2)c1	–	–	–	–	–	66
Cc1cccc(-n2c(-c3ccc(Br)o3)n[nH]c2=S)c1	·	·	–	–	–	·
CN(C)Cc1cn(CC[C@H]2CC[C@@H](NC(=O)Nc3ccc4c(c3)OCO4)[C@H](CO)O2)nn1	–	·	·	·	·	·
COC(=O)c1cn[nH]c1NC(=S)Nc1ccc(C)cc1Cl	–	–	·	–	–	–
O=C(Nc1nnc(C2CCCCC2)s1)c1cccs1	51	·	58	–	–	–
O=C(NCc1ccccc1)c1ccc(Cl)c(S(=O)(=O)N2CCCC2)c1	–	–	–	–	–	·
